Hit rate of the full screen: of about 69,000 compounds, about 950 (1.4%) showed an effect of 50% or more. This excerpt belongs to a sample that is enriched for strong results.
system: Mycobacterium tuberculosis; experiment: Cornell M. t heat shock assay; format: functional, organism-based; design: dose or concentration left out as unconfirmed; note: in the data most compounds retested in dose-response had high values

SMILES	Percent Effect [%]
CC(C)Cc1ncc2c(n1)CN(c1nccc(NC(C)C)n1)C2	83.11
O=C(CC1CCCO1)NCCCC(=O)Nc1ccc(Cl)cc1 (configuration not stated)	63.53
COc1cccc(CN2CCCC2c2cncc(Nc3nncs3)n2)c1 (configuration not stated)	104.6
c1cc(-c2nc(CN3CCc4c(ncn4C4CC4)C3)cs2)cs1	24.33
COc1ccc(OCCNCc2c(C)nn(C)c2N(C)C)cc1.Cl	36.3
O=C(O)C(F)(F)F.O=C(O)C(F)(F)F.O=C(c1ccc(F)cc1)N1CCN2C[C@H](OCc3ccccn3)C[C@H]2C1	3.711
Cc1ccccc1CN1CCCC1c1cccc(Nc2nccs2)n1 (configuration not stated)	106.1
CCN1CCOCC12CCN(c1cnccn1)CC2.O=C(O)C(F)(F)F	-4.677
COc1cccc(CNCCNS(=O)(=O)Cc2ccccc2)c1	-28.9
CCc1nc2ccccc2c(=O)n1CC1(O)CCNCC1.Cl	-1.704
COCCN1C[C@H]2CC[C@@H]1CN(Cc1cc(=O)c3cc(C)ccc3[nH]1)C2	51.84
C=Cc1ccc(CN2CCCC3(CNC(=O)c4ccccc4O3)C2)cc1 (configuration not stated)	-6.668
COc1nccnc1N1C[C@@H]2CC[C@H](C1)N(CC=C(C)C)C2=O	-19.62
CCOCC(=O)NCCCn1ccnc1-c1ccccc1	0.7963
COc1cc(Cl)cc(CN2CCCC(N3CCCC3)C2)c1OC (configuration not stated)	98.75
CC(C)N(C)CC(=O)Nc1ccc(-n2ccc(C(N)=O)n2)cc1	4.536
CCOC1COC2(CCN(Cc3cccc(F)c3)CC2)C1.O=C(O)C(F)(F)F (configuration not stated)	-9.066
CC(C)N(CCNc1nc(C2CCCC2)nc2c1cnn2C)C(C)C	102.6
Oc1cc(C2CCCCN2Cc2cccs2)nc(-c2ccncc2)n1 (configuration not stated)	-5.43

SMILES	Percent Effect [%]
Cn1ccc(NC(=O)CN2C[C@H]3CC[C@@H]2CN(Cc2ccccn2)C3)n1	-21.74
CC(Cn1cccn1)NCc1ccc(OCc2ccncc2)cc1 (configuration not stated)	-3.58
CNC(=O)[C@@H]1C[C@H]2CN(Cc3nccs3)C[C@H]2N1C.O=C(O)C(F)(F)F.O=C(O)C(F)(F)F	-19.94
CC(C)C(=O)Nc1ccc2c(c1)ncn2CC(=O)NCCN(C)C	-3.322
Cc1cnn(CCNCc2csc(-c3ncccn3)n2)c1	-10.75
c1ccc(CCN2CCCC2c2cncc(Nc3nncs3)n2)cc1 (configuration not stated)	99.24
O=C(O)C(F)(F)F.O=C(O)C(F)(F)F.O=C1CO[C@@H]2CN(CC3CCOCC3)C[C@H]2N1Cc1ccncc1	-5.107
CCN(CC)c1ccc(NS(=O)(=O)c2cccnc2)cn1	61.96
Cc1cnn(CC(C)NCc2csc(-c3ccco3)n2)c1 (configuration not stated)	29.87
CS(=O)(=O)CC(=O)NCC1OCCc2cn(CC3CC3)nc21 (configuration not stated)	11.68
CCc1[nH]c2c(CNC(=O)C3CNC(=O)C3)cc(C)cc2c1C (configuration not stated)	7.867
Cc1cnn(CC2CCCCN2Cc2nc(N)c3ccccc3n2)c1 (configuration not stated)	92.62
Cc1ccc(CN2CCn3c(CN(C)C(C)C)cnc3C2)s1.O=C(O)C(F)(F)F.O=C(O)C(F)(F)F	-14.26
CCc1nnc(CSc2ccccn2)o1	0.1559
CCN1CCOCC2(CCCN(C(=O)c3ccncc3F)C2)C1.O=C(O)C(F)(F)F (configuration not stated)	-0.7478
Cl.Cl.c1cnc(NCc2cncc3c2CCN(CC2CC2)C3)nc1	-5.572
OC1(CN2CCOC(CNc3cccnn3)C2)CCCCC1 (configuration not stated)	9.895
Cc1nccc(-c2cccc(-c3ccn(CC4CCNC4)n3)c2)n1 (configuration not stated)	-11.22
Cc1noc(C)c1CNc1c(N2CCCC2)cccc1N1CCCC1	65.01

SMILES	Percent Effect [%]
COCCN(CCOC)C(=O)c1cn(C(C)(C)C)c2ncccc12	20.52
O=C(CN1CCCCC1Cn1cncn1)Nc1ccncc1 (configuration not stated)	-9.468
FC1(F)CCN(Cc2cccnc2)CC12CCN(c1ccccc1)C2.O=C(O)C(F)(F)F.O=C(O)C(F)(F)F.O=C(O)C(F)(F)F (configuration not stated)	107.1
Cc1ccc(CN2Cc3ccccc3O[C@]3(CC[C@H](CO)CC3)C2)s1.Cl	-7.456
Cc1ccsc1C(=O)N1CC2CC1(C(=O)NCC1CC1)C2	-11.04
COc1ccccc1OCCC(=O)N1CCCCC1c1nccs1 (configuration not stated)	-0.6566
Cc1ccc(C(=O)Nc2c(C(=O)N(C)C)nn(C)c2C)cc1	-14.21
CC(C)c1nn(C)c(N(C)C)c1CNCc1cccc2cccnc12.Cl	16.12
Cc1noc(C)c1CCC(=O)NCCc1cccs1	11.5
CNC(=O)[C@H]1C[C@@H]2CN(C(=O)Nc3ccccc3)C[C@H]1O2	-29.03
Cc1ccc(CNC(=O)NCc2nccn2C)c(OC(C)(C)C)c1	2.123
O=C(O)C(F)(F)F.O=C([C@H]1C[C@H]2OCC[C@H]2N(C(=O)c2ccncc2)C1)N1CCCC1	-34.63
O=C(CCn1c(=O)oc2ccccc21)NCC(O)c1ccc(Cl)cc1 (configuration not stated)	-3.948
Fc1cnc(N2C[C@@H](OCC3CCOCC3)[C@H]3OCCC[C@H]32)nc1.O=C(O)C(F)(F)F	41.59
Cn1ccnc1CN1C[C@@H]2[C@@H](C1)OCC(=O)N2CC1CCCC1.O=C(O)C(F)(F)F	-35.26
CCC1CN(C(=O)c2ccc(=O)[nH]n2)CCC(=O)N1Cc1ccccc1 (configuration not stated)	3.349
COC(=O)CC(C)(C)CC(=O)N1CCC(C(F)(F)F)CC1	-1.161
CN(C)C[C@@H]1CN(C2CCN(c3ccc(Cl)cc3)CC2)C[C@@H]1CO	39.93
CCCNc1cc(-c2c[nH]nc2C2CCN(C(=O)C3CCC3)C2)ccn1 (configuration not stated)	-8.816

Reference: ChEMBL document CHEMBL3988442, “University of Dundee, Small-Polar-MMV Screening Library” (2021)
